Measurements as given in the supplement of paper PMC10849652.
About 8,800 targets were measured; listed, in parts, are those with a hit and a random draw of the rest. About 0.5% of all pairs of compound and target were hits. Values without a mark were called inactive.

Columns and labels:
Assay in all cases: log2 fold change, soluble protein after heating vs DMSO (PISA); higher = thermal stabilisation; K562 lysate, 10 uM; active = over 0.2 and 3.5 SD of the protein, either way, in both replicates (recomputed)
vemurafenib = compound: CCCS(=O)(=O)Nc1ccc(F)c(C(=O)c2c[nH]c3ncc(-c4ccc(Cl)cc4)cc23)c1F [vemurafenib]
In short: (§1)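 Quantification was by TMTpro 16plex LC-MS/MS with equalised channel sums, applied to the supernatant after 21,000xg for 90 min. Samples were crude K562 extract at 1 mg/mL protein in PBS pH 7.4 with 1 mM MgCl2, treated with 10 μM compound for 30 min, heated for 3 min across 48°C-58°C, pooled and brought to 0.5% NP-40 at 4°C. Values are log-two fold changes in thermal stability relative to solvent controls, from duplicates.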

[1] = compound: CCCS(=O)(=O)Nc1ccc(F)c(C(=O)c2c[nH]c3ncc(Cl)cc23)c1F
In short: as §1

[2] = compound: CC[C@@H]1C(=O)N(C)c2cnc(Nc3ccc(C(=O)NC4CCN(C)CC4)cc3OC)nc2N1C1CCCC1
In short: as §1

volasertib = compound: CC[C@@H]1C(=O)N(C)c2cnc(Nc3ccc(C(=O)N[C@H]4CC[C@H](N5CCN(CC6CC6)CC5)CC4)cc3OC)nc2N1C(C)C [volasertib]
In short: as §1

[3] = compound: CCn1cc(-c2ccnc3[nH]c(-c4cccc(CN(C)C)c4)cc23)c(-c2ccc(NC(=O)N(C)C)cc2)n1
In short: as §1

[4] = compound: CN1CCC(CNc2ccc3ncc(-c4cccc(OC(F)(F)F)c4)n3n2)CC1
In short: as §1

saracatinib = compound: CN1CCN(CCOc2cc(OC3CCOCC3)c3c(Nc4c(Cl)ccc5c4OCO5)ncnc3c2)CC1 [saracatinib]
In short: as §1

sotrastaurin = compound: CN1CCN(c2nc(C3=C(c4c[nH]c5ccccc45)C(=O)NC3=O)c3ccccc3n2)CC1 [sotrastaurin]
In short: as §1

alvocidib = compound: CN1CC[C@H](c2c(O)cc(O)c3c(=O)cc(-c4ccccc4Cl)oc23)[C@H](O)C1 [alvocidib]
In short: as §1

defactinib = compound: CNC(=O)c1ccc(Nc2ncc(C(F)(F)F)c(NCc3nccnc3N(C)S(C)(=O)=O)n2)cc1 [defactinib]
In short: as §1

[5] = compound: CNc1nc(-c2ccc3c(N)n[nH]c3c2)cc(N2C[C@@H](C(=O)NC3CCCCC3)CC[C@H]2C)n1
In short: as §1

encorafenib = compound: COC(=O)N[C@@H](C)CNc1nccc(-c2cn(C(C)C)nc2-c2cc(Cl)cc(NS(C)(=O)=O)c2F)n1 [encorafenib]
In short: as §1

[6] = compound: COC(=O)[C@H](CCSC)NC(=O)C1=C(C=C(C=C1)NC[C@H](CS)N)C2=CC=CC=C2
In short: as §1

[7] = compound: COc1cc2nc(-c3cc(F)ccc3O)nc(N[C@@H]3CNC[C@H]3C(C)(C)O)c2cc1OC
In short: as §1

barasertib = compound: CCN(CCCOc1ccc2c(Nc3cc(CC(=O)Nc4cccc(F)c4)[nH]n3)ncnc2c1)CCOP(=O)(O)O [barasertib]
In short: as §1

[8] = compound: CCn1c(C(=O)N(C2CC2)C2CC2)cc2c3c(ncn3C)c(Nc3cc(C)n(C)n3)nc21
In short: as §1

Tubastatin A = compound: CN1CCc2c(c3ccccc3n2Cc2ccc(C(=O)NO)cc2)C1 [Tubastatin A]
In short: as §1

[9] = compound: CNC(=O)C1=CC=CC=C1NC2=NC(=NC=C2Cl)NC3=C(C=C(C=C3)N4CCOCC4)OC
In short: as §1

alisertib = compound: COc1cc(Nc2ncc3c(n2)-c2ccc(Cl)cc2C(c2c(F)cccc2OC)=NC3)ccc1C(=O)O [alisertib]
In short: as §1

gefitinib = compound: COc1cc2ncnc(Nc3ccc(F)c(Cl)c3)c2cc1OCCCN1CCOCC1 [gefitinib]
In short: as §1

UniProt Q00536, sequence (Q00536 whole entry, looked up): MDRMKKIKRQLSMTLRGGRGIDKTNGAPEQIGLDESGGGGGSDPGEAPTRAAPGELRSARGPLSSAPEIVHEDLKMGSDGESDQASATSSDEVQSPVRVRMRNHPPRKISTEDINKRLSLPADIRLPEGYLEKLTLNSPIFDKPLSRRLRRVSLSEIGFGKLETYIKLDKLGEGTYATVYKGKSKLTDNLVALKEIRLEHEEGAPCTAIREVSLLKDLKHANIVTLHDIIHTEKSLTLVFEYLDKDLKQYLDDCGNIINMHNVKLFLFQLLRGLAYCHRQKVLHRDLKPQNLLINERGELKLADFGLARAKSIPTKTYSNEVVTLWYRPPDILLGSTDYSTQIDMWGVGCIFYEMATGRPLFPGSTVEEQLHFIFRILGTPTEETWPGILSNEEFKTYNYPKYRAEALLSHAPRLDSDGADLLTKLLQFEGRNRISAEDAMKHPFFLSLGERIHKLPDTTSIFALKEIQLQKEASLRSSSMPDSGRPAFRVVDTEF
UniProt P49918, sequence (P49918 whole entry, looked up): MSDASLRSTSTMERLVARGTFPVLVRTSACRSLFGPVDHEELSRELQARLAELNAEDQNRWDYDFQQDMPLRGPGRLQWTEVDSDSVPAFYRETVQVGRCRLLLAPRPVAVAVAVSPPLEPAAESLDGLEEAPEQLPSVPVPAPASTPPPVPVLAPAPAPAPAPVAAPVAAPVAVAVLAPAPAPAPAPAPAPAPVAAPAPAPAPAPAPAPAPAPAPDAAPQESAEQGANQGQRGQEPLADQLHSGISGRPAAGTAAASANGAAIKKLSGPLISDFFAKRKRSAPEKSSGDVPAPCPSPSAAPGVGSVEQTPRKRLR
UniProt P21127, sequence (P21127 whole entry, looked up): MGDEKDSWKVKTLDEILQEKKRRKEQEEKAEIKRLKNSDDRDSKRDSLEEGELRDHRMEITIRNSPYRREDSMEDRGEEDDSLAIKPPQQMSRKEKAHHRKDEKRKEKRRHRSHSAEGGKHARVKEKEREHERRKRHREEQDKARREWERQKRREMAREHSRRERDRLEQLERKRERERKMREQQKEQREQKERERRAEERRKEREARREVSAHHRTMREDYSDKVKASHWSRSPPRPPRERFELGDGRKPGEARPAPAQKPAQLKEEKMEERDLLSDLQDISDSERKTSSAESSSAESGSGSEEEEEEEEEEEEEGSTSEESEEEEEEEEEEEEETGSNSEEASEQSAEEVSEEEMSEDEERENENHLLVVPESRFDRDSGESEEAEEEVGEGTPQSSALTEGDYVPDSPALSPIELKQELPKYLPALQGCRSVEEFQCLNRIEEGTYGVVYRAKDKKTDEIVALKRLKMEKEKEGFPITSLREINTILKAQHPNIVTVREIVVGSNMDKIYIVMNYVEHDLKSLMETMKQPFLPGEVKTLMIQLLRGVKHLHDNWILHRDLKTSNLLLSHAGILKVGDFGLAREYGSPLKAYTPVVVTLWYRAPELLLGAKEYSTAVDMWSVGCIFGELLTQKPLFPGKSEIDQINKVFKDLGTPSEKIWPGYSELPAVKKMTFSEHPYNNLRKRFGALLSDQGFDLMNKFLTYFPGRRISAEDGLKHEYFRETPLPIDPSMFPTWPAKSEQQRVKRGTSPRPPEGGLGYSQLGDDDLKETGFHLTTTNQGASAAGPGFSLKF
UniProt Q9BUK0, sequence (Q9BUK0 whole entry, looked up): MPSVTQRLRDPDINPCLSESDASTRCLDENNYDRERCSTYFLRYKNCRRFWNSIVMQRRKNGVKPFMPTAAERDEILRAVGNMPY
UniProt Q9P281, sequence (Q9P281 whole entry, looked up): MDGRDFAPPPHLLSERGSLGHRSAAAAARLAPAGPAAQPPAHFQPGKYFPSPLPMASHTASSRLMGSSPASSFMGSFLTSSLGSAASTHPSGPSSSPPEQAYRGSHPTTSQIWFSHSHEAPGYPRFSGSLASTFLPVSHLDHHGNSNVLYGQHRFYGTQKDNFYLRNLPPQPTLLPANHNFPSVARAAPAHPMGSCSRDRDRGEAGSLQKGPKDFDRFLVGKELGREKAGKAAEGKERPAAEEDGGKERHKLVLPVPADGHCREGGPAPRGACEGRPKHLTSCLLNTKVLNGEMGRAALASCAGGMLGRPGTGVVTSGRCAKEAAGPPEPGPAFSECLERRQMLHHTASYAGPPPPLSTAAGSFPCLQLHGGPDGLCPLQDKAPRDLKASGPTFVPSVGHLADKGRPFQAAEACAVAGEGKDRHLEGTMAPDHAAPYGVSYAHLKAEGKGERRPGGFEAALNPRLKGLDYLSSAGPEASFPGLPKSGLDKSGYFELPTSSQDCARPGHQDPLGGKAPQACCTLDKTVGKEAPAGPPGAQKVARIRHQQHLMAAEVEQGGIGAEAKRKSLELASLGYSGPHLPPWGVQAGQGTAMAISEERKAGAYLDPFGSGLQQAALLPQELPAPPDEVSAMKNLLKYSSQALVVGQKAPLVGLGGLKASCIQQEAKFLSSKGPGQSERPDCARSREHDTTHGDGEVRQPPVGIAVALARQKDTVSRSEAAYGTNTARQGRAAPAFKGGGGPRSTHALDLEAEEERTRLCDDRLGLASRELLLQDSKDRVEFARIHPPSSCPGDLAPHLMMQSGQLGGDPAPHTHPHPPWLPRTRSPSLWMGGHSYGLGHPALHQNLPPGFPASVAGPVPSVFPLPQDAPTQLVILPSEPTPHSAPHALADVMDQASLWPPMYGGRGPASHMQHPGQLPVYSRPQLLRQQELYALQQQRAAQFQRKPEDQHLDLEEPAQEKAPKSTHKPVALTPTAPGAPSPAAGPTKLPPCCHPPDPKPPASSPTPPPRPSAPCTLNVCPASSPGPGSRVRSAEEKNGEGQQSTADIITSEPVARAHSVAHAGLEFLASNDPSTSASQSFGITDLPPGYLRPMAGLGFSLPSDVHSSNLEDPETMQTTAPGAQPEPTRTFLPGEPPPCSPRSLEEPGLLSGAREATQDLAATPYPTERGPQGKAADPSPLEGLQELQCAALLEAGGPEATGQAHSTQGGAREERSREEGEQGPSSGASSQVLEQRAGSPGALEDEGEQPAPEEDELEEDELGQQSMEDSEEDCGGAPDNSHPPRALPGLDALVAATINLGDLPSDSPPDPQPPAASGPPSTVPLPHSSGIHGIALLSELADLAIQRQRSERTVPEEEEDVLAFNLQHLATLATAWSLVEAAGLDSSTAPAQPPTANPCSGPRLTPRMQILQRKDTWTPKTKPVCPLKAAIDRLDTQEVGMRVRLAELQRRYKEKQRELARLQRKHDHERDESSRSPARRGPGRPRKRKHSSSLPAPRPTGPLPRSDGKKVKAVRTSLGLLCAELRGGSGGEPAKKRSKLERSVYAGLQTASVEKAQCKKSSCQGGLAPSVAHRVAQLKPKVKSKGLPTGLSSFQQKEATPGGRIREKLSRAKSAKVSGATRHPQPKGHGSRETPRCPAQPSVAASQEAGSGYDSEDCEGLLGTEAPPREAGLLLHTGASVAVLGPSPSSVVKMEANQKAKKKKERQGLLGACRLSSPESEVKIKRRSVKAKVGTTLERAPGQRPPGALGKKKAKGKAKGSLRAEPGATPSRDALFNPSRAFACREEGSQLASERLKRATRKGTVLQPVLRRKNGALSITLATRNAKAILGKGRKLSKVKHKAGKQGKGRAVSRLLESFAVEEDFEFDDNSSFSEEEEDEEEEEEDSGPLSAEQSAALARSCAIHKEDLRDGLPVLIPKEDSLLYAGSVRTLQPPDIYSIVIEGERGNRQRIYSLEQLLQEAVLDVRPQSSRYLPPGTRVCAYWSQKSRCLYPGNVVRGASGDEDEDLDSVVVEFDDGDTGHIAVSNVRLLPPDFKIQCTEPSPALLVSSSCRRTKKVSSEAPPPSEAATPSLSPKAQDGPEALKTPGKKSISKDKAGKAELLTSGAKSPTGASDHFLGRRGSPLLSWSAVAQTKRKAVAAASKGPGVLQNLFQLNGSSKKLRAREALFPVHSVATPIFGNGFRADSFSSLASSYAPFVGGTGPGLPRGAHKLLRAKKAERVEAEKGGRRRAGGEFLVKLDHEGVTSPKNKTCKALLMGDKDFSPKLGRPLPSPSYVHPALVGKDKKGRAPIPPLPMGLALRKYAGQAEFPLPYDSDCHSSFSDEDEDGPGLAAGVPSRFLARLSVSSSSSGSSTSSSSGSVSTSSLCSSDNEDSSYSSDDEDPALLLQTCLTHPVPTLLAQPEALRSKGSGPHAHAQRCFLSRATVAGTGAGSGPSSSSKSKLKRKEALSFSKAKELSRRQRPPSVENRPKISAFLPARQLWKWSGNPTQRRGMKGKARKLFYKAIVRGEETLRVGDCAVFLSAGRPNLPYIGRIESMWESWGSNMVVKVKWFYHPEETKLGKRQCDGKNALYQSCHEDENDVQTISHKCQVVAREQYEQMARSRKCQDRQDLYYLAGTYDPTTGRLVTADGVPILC
UniProt Q5U623, sequence (Q5U623 whole entry, looked up): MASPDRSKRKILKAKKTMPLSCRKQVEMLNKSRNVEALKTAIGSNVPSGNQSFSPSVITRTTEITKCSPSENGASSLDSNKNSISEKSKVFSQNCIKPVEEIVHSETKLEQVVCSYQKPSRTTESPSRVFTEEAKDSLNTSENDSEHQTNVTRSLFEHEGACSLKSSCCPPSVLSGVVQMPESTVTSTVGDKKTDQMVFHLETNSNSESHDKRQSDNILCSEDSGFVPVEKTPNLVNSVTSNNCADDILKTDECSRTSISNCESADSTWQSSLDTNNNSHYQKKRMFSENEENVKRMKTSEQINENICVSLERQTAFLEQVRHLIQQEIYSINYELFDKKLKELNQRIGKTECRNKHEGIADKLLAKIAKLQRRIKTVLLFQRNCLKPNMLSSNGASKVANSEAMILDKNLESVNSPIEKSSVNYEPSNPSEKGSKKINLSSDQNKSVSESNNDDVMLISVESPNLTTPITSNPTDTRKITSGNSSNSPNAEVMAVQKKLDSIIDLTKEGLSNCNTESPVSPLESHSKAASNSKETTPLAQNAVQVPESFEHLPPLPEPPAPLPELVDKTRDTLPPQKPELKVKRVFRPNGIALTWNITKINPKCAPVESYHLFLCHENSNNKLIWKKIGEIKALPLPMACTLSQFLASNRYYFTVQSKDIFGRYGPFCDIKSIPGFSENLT

| Target | log2 fold change (vemurafenib) | log2 fold change [1] | log2 fold change [2] | log2 fold change (volasertib) | log2 fold change [3] | log2 fold change [4] | log2 fold change (saracatinib) | log2 fold change (sotrastaurin) | log2 fold change (alvocidib) | log2 fold change (defactinib) | log2 fold change [5] | log2 fold change (encorafenib) | log2 fold change [6] | log2 fold change [7] | log2 fold change (barasertib) | log2 fold change [8] | log2 fold change (Tubastatin A) | log2 fold change [9] | log2 fold change (alisertib) | log2 fold change (gefitinib) |
| --- | --- | --- | --- | --- | --- | --- | --- | --- | --- | --- | --- | --- | --- | --- | --- | --- | --- | --- | --- | --- |
| CDKL5 (UniProt O76039) | -0.131 | 0.041 | -0.149 | -0.035 | -0.091 | 0.088 | -0.122 | 0.048 | 1.14 (active) | 0.55 | -0.052 | -0.038 | -0.116 | 0.058 | – | – | – | – | – | – |
| CDK11B (UniProt P21127) | 0.025 | 0.002 | -0.087 | -0.057 | -0.047 | -0.048 | -0.024 | 0.01 | 0.273 (active) | -0.013 | 0.019 | -0.012 | 0.108 | -0.036 | 0.022 | 0.029 | -0.081 | 0.012 | 0.012 | -0.016 |
| CDK16 isoform 2 (UniProt Q00536) | 0.03 | 0.075 | -0.006 | -0.175 | -0.027 | 0.083 | 0.03 | 0.236 | – | 0.285 | 0.106 | 0.04 | -0.024 | 0.008 | 0.007 | -0.03 | 0.029 | 0.05 | -0.014 | -0.026 |
| ATF7IP2 (UniProt Q5U623) | 0.062 | -0.041 | – | 0.083 | -0.145 | 0.197 | – | 0.031 | -0.197 | -0.072 | – | – | – | 0.064 | 0.009 | -0.064 | 0.071 | -0.065 | 0.003 | 0.044 |
| CD80 (UniProt P33681) | 0.115 | -0.113 | 0.063 | -0.001 | 0.239 | -0.177 | -0.069 | 0.032 | 0.071 | -0.085 | 0.11 | 0.016 | -0.082 | -0.011 | – | -0.011 | 0 | 0.014 | -0.345 | -0.001 |
| BAHCC1 (UniProt Q9P281) | 0.11 | 0.004 | -0.247 | 0 | 0.415 | 0.219 | 0.025 | 0.127 | -0.569 | -0.208 | -0.054 | 0.038 | -0.024 | 0.076 | – | – | – | -0.135 | 0.085 | 0.095 |
| CDKN1B (UniProt P46527) | -0.12 | 0.004 | 0.063 | -0.039 | 0.118 | -0.119 | -0.012 | 0.015 | 0.057 | 0.067 | -0.045 | 0.03 | -0.043 | 0.023 | -0.032 | 0.099 | 0.048 | 0.035 | – | – |
| C3orf33 (UniProt Q6P1S2) | 0.295 | -0.043 | – | 0.063 | -0.823 (active) | 0.216 | 0.045 | 0.047 | -0.166 | 0.224 | 0.115 | – | – | -0.111 | -0.04 | -0.056 | 0.124 | -0.084 | -0.13 | 0.006 |
| CCDC51 (UniProt Q96ER9) | 0.001 | -0.008 | -0.005 | 0.002 | 0.262 (active) | -0.422 (active) | -0.034 | -0.072 | 0.127 | 0.008 | 0.038 | -0.008 | -0.001 | -0.066 | 0.027 | -0.009 | -0.037 | -0.001 | 0.016 | 0.022 |
| CCDC85B (UniProt Q15834) | -0.317 | 0.04 | 0.086 | 0.345 | 0.126 | -0.01 | 0.163 | -0.035 | 0.016 | 0.183 | -0.08 | 0.255 | -0.481 | -0.508 (active) | -0.047 | 0.007 | 0.016 | 0.217 | – | – |
| CDKN1C (UniProt P49918) | -0.275 | -0.003 | 0.027 | -0.066 | 0.073 | 0.03 | -0.14 | -0.054 | -0.035 | -0.186 | -0.067 | -0.037 | -0.019 | 0.046 | -0.041 | 0.019 | -0.056 | 0.025 | -0.082 | -0.136 |
| CHCHD7 isoform 4 (UniProt Q9BUK0) | 0.026 | 0.06 | 0.073 | -0.064 | -0.71 (active) | 0.155 | -0.021 | 0.077 | -0.097 | -0.009 | -0.141 | 0.005 | -0.003 | 0.027 | -0.026 | 0.021 | 0.082 | – | 0.177 | 0.118 |
| BRD4 (UniProt O60885) | 0.049 | 0.016 | 0.538 (active) | 0.217 (active) | -0.007 | 0.037 | -0.025 | -0.012 | -0.003 | -0.05 | 0.036 | 0 | 0.03 | -0.03 | -0.007 | -0.008 | -0.001 | 0.02 | 0.038 | 0.034 |
| CEP41 (UniProt Q9BYV8) | -0.022 | 0.108 | 0.018 | -0.023 | 0.02 | -0.009 | -0.032 | 0.03 | 0.042 | 0.015 | 0.073 | 0.001 | -0.139 | -0.059 | 0.03 | – | – | 0.083 | 0.029 | 0.011 |
| CACUL1 (UniProt Q86Y37) | 0.04 | 0.053 | -0.04 | 0.106 | 0.012 | -0.111 | -0.026 | 0.103 | 0.022 | 0.027 | -0.04 | -0.02 | -0.042 | 0.212 | – | -0.072 | -0.029 | -0.027 | – | – |
| CAPNS1 (UniProt K7ES78) | 0.143 | -0.07 | – | 0.033 | – | – | 0.12 | -0.071 | – | 0.035 | -0.068 | – | – | -0.083 | – | 0.076 | -0.074 | 0.001 | – | – |
| C18orf25 isoform 2 (UniProt Q96B23) | -0.01 | 0.027 | 0.067 | -0.021 | -0.234 | 0.037 | -0.037 | – | 0.1 | 0.072 | 0.043 | 0.033 | -0.084 | 0.031 | -0.034 | -0.047 | 0.106 | 0.1 | 0.058 | 0.034 |
| C1orf131 isoform 5 (UniProt Q8NDD1) | 0.034 | 0.026 | 0.148 | -0.029 | -0.242 | 0.095 | -0.009 | 0.017 | -0.118 | 0.013 | 0.148 | 0.127 | 0.02 | -0.038 | – | -0.042 | -0.036 | 0.03 | 0.148 | 0.111 |
